PMC5700166

Experiments:
[1] = target: T1, GST-Nv-NF-kB (Ser allele) (Nematostella vectensis, UniProt A7UNT2 2-411); assay: protein-binding microarray (PBM); PBM: ~300 nM protein, 6 mM HEPES pH 7.8, 80 mM KCl, 0.5 mM EDTA, 0.5 mM EGTA, 6% glycerol, 35 ng/ul poly-dIdC, 1% milk, 1 h, room temperature; Ap Aiptasia and Nv Nematostella (sea anemones) / Co Capsaspora / Aq Amphimedon (sponge) / Dm Drosophila / Hu human; RHD is the Rel homology domain; high values mean tight binding; conditions: dsDNA, one strand shown
T1 sequence: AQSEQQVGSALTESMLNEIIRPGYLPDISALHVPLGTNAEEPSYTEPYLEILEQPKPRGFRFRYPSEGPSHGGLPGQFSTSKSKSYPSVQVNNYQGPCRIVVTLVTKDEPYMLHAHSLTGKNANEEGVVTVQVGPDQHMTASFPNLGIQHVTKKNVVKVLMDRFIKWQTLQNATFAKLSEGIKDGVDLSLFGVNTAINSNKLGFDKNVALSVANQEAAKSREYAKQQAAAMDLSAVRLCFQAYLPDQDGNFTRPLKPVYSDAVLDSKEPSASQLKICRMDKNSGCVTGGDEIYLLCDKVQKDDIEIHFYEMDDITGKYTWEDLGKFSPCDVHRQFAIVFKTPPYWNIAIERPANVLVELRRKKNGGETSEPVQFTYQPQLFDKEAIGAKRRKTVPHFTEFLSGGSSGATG

GST-Hu-p50 = GST-Hu-p50 (Homo sapiens, UniProt P19838 7-356); assay: as above; conditions: dsDNA, one strand shown
Sequence of GST-Hu-p50 (P19838 7-356): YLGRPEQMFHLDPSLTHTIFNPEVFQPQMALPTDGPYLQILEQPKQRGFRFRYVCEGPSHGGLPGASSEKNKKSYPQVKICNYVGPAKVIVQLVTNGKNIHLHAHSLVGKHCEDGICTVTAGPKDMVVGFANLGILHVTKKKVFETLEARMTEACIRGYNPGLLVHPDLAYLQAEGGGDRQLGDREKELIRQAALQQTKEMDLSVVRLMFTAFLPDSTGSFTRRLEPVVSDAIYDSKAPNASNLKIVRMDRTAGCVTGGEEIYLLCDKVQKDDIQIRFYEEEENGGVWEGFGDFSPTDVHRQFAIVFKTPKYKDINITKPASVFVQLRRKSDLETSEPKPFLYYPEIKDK

Row | Sequence | binding signal [1] | binding signal (GST-Hu-p50)
1 | CCGATTAACATCAGGCGAGTCCCTGATGTTAATCGGGTCTTGATTCGCTTGACGCTGCTG | 2.72 z-score | 2.61 z-score
2 | CCGATTAACATCAAAAAAATACCTGATGTTAATCGGGTCTTGATTCGCTTGACGCTGCTG | 4.89 z-score | 3.43 z-score
3 | CCGATTAACATCAGGGATTTCTATGATGTTAATCGGGTCTTGATTCGCTTGACGCTGCTG | 3.11 z-score | 3.37 z-score
4 | CCGATTAACATCACGTAAATCCCTGATGTTAATCGGGTCTTGATTCGCTTGACGCTGCTG | 2.27 z-score | 2.23 z-score
5 | CCGATTAACATCACGTAAACCCCTGATGTTAATCGGGTCTTGATTCGCTTGACGCTGCTG | 2.13 z-score | 3.75 z-score
6 | CCGATTAACATCAAGGAAAACCCTGATGTTAATCGGGTCTTGATTCGCTTGACGCTGCTG | 1.6 z-score | 2.22 z-score
7 | CCGATTAACATCAAAAATCCCATTGATGTTAATCGGGTCTTGATTCGCTTGACGCTGCTG | 1.88 z-score | 3.48 z-score
8 | CCGATTAACATCAAAGAAATCCCTGATGTTAATCGGGTCTTGATTCGCTTGACGCTGCTG | 4.02 z-score | 3.77 z-score
9 | CCGATTAACATCAGGGGGTGTACTGATGTTAATCGGGTCTTGATTCGCTTGACGCTGCTG | 3.99 z-score | 4.44 z-score
10 | CCGATTAACATCATTTATCCCGGTGATGTTAATCGGGTCTTGATTCGCTTGACGCTGCTG | 1.28 z-score | 1.33 z-score
11 | CCGATTAACATCAGCTTGGGAAATGATGTTAATCGGGTCTTGATTCGCTTGACGCTGCTG | 1.58 z-score | 1.1 z-score
12 | CCGATTAACATCACGGGACTTCCTGATGTTAATCGGGTCTTGATTCGCTTGACGCTGCTG | 4.98 z-score | 4.6 z-score
